The list is not random: actives were taken first. Their share in the collection is about 3.1%.
ABHD5-PLIN5 inh: blocks binding of human ABHD5 to perilipin-5 | hit rate 0.78% among 360,000 | inhibition, % at 4 µM | Split G. princeps luciferase complementation, luminescence, 4 h;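 active = inhibition above the mean inhibition across every tested compound plus 3 SD, cut at about 22% in these data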;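 note: 0% = DMSO only wells and the 100% control is not disclosed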
KKLEB tox: reduces viability of KKLEB cystic fibrosis airway cells | KKLEB CF airway cells viability, ATPlite luminescence, overnight; hits give low values; cells stimulated with P. aeruginosa culture filtrate | activity change (cytotoxicity), % at 5 µM | hit rate 0.36% among 360,000;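 active = corrected activity change at or below -50% at 5 µM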
Peg3 prom inh: Peg3 promoter activity inhibition; hit rate 1.7% among 360,000; HeLa PEG-Prom luciferase reporter, luminescence, overnight; AID 588405; inhibition, % at 20 µM;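 active = inhibition of at least 50% at 20 µM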
CF NFkB inh: blocks PAF-induced NF-kB reporter in cystic fibrosis cells; AID 588850; KKLEB NF-kB-GFP reporter, GFP fluorescence overnight; hit rate 0.86% among 360,000; inhibition, % at 5 µM;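 active = at least 50% inhibition at 5 µM, scaled per plate between neutral and stimulator controls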;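 note: PAF is a Pseudomonas aeruginosa culture filtrate used as stimulus; plate controls were PAF-stimulated DMSO wells for no effect and unstimulated DMSO wells for full effect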
HIF-2a inh: inhibitors of HIF-2a; 786-0 RCC cells HIF-2a reporter, luciferase luminescence, overnight; inhibition, % at 18.8 µM; hit rate 0.72% among 360,000; AID 624352;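 active = inhibition of the luminescence signal of 40% or more relative to plate controls, in a single-dose primary screen at 18.75 µM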
MITF TRPM1 inh: inhibitors of MITF-driven TRPM1 promoter in melanoma cells; inhibition, % at 12.5 µM; hit rate 0.83% among 330,000; AID 488899; SK-MEL-5 TRPM1 promoter luciferase, 24 h;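 active = mean inhibition across replicates of 60% or more, whatever share of single replicates reaches that level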
Mdm2 MdmX conf: Mdm2/MdmX (human) interaction inhibition, confirmed; shares compounds with HIF-2a inh; SaOS-2 split-luciferase Mdm2/MdmX complementation, luminescence; inhibition, % at 8 µM; hit rate 99% among 740; AID 504601;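 active = mean inhibition of the luminescence signal across two replicates at or above 26 percent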
HIF-2a conf: HIF-2a inhibition, single concentration confirmation | shares compounds with HIF-2a inh | 786-0 RCC cells, HIF-2a luciferase reporter luminescence, overnight | inhibition, % at 18.8 µM | hit rate 56% among 1,800 | AID 651580;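 active = mean inhibition across four replicates of at least 40 percent at the single tested concentration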
HIF-1a cs: inhibits HIF-1a reporter, a counter-screen for HIF-2a inhibitors; shares compounds with HIF-2a inh; MiaPaCa-2 HIF-1a luciferase reporter, desferoxamine, overnight; inhibition, % at 18.8 µM; hit rate 72% among 1,800;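 active = mean inhibition of the reporter signal across four replicates at the single tested dose of 50% or more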
Active calls of the source: *; . = no result shown.

SMILES	ABHD5-PLIN5 inh	KKLEB tox	Peg3 prom inh	CF NFkB inh	HIF-2a inh	MITF TRPM1 inh	HIF-2a conf	HIF-1a cs	others
COC(=O)COc1ccc(-c2nccc(-c3ccc(Br)cc3)n2)cc1	0	1	2	8	41*	9	43*	8
O=C(/C=C\c1cccs1)N1CCN(Cc2ccc3c(c2)OCO3)CC1	-5	14	2	2	-11	3	.	.
CCOCCCNC(=O)/C(C#N)=C/c1ccc(Cl)c([N+](=O)[O-])c1	-2	8	105*	-2	92*	89*	22	102*
COc1cc(/C=C/c2[nH]c(=O)[nH]c(=O)c2[N+](=O)[O-])cc(OC)c1O	20	4	-13	-1	14	1	.	.
O=C(O)/C=C/c1cn(Cc2ccccc2)nc1-c1ccccc1	2	-1	6	2	9	10	.	.
O=C(NCCC1CCCCN1S(=O)(=O)c1ccc(F)cc1)C(=O)NCc1ccncc1 (stereo not given)	-2	-12	23	16	43*	13	-3	31
COc1ccc(/C=N/OC(=O)Nc2ccc(Cl)cc2)c(OC)c1	18	-3	-86	9	-88	-10	.	.
CCOC(=O)Cc1csc(N/N=C/c2ccccc2)n1	-4	7	-129	-18	41*	-9	38	6
O=C(NCCCNC(=O)c1cnccn1)c1cccc(Cl)c1	4	0	14	-8	13	-8	.	.
O=S(=O)(c1ccc(F)cc1)c1snnc1-c1ccccc1	7	-34	75*	36	41*	66*	13	11
Cc1ccc(S(=O)(=O)Nc2cccc3cccnc23)cc1	0	6	109*	57*	81*	83*	66*	-179	Mdm2 MdmX conf=103*
O=C(Nc1ccc(S(=O)(=O)N2CCOCC2)cc1)c1ccco1	-1	-13	1	14	12	-9	.	.
N=c1n(CC(=O)c2ccc(Br)s2)c2ccccc2n1Cc1ccccc1	15	-34	101*	2	67*	90*	3	106*	Mdm2 MdmX conf=102*
Cc1ccc(C2CC(c3cccs3)=NN2C(=O)CCl)cc1 (stereo not given)	7	-61*	28	77*	-127	51	.	.	Mdm2 MdmX conf=102*
CCN(CC(=O)NC1CCS(=O)(=O)C1)C(=O)c1cc(OC)c(OC)c(OC)c1 (stereo not given)	-4	23	12	-26	9	-5	.	.
COc1ccccc1-n1cnc2cc(C(=O)N3CCOCC3)ccc21	0	-1	-13	2	-30	3	.	.
CCc1ccc(OCC(=O)NC(NC(=S)Nc2ccccc2OC)C(Cl)(Cl)Cl)cc1 (stereo not given)	-17	2	44	2	50*	-7	-1	29
COc1ccc(OCC(=O)Nc2ccc3oc(-c4ccncc4)nc3c2)cc1	-2	11	-35	-2	-20	-2	.	.
COc1cccc(C(=O)C(CCC#N)c2ccccc2)c1 (stereo not given)	5	4	9	24	13	.	.	.
CCOc1cc(/C=N/NC(N)=O)cc(Br)c1OCC(=O)Nc1ccccc1C	8	-13	42	-10	40*	-7	15	66*
Fc1ccc(CSc2ncnc3scc(-c4ccccc4)c23)cc1	-12	-9	20	43	27	-14	.	.
N#CCC(=O)Nc1ccc(C(=O)Nc2cccnc2)cc1	-2	-6	10	-15	12	-8	.	.
CCCCNC(=S)N(C)/N=C/c1ccc(OCC(=O)Nc2c(C)cc(C)cc2C)c(OC)c1	-1	-1	19	-25	4	6	.	.
O=[N+]([O-])c1ccc(Sc2nc3ccccc3o2)c([N+](=O)[O-])c1	16	-42	97*	68*	92*	87*	74*	106*

Compound activity (PubChem BioAssay)
